This is part of a sample that, as a whole, favours compounds with a hit. Of some 83,000 tested, about 20% had one in any assay.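 Single-concentration screen, 48 h exposure, 96-well plates. Endpoint: percent growth. Below 10 = active.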 Activity calls are given as the source filed them.
Test system: 786-0 renal
Test: NCI-60 one-dose screen, 48 h (100 = growth as untreated, 0 = no growth, -100 = all killed)
Settings: 10 µM unless noted

Row | SMILES | growth
1 | O=C(Nc1ccccc1)Nc1ncnc2c1ncn2-c1ccc(Cl)cc1 | 46.9% (inactive)
2 | CC(C)c1ccc(C(=O)Nc2nc3ccc(O)c(CN(C)C)c3s2)cc1 | 89.9% (inactive)
3 | Cc1ccc(Nn2c(SCC(=O)Nc3nc(-c4ccccc4)cs3)nc(C)c2C)cc1 | 82.3% (inactive)
4 | N#CC(C#N)N=Nc1ccc(Br)cc1 | 35.4% (inactive)
5 | CCN1C(=S)N(c2ccccc2)C2C1NN=c1s/c(=C3\C(=O)N(C(C)C)c4ccccc43)c(=O)n12 (stereo not drawn) | 93.7% (inactive)
6 | CSc1nc2ccccc2cc1/C=[N+](\[O-])c1ccccc1 | 74.6% (inactive)
7 | CN1CCN(c2cc(Nc3cc(C4CC4)[nH]n3)nc(Nc3ccc(CC(=O)NCc4cccc(F)c4)cc3)n2)CC1 | 18.3% (inactive)
8 | C=CCN=c1sc2c(n1NC(=O)c1cc3ccc1CCc1ccc(cc1)CC3)C(=O)c1ccccc1C2=O | -21.8% (active)
9 | Cn1cc(-c2csc(-c3cn(C(=O)OC(C)(C)C)c4ccc(Br)cc34)n2)c2ccnc(Cl)c21 | 74.7% (inactive)
10 | CSc1oc(C)nc1[P+](c1ccccc1)(c1ccccc1)c1ccccc1 | 89.3% (inactive)
11 | C=C1C(=O)O[C@H]2[C@H]1CC/C(Cn1cc(-c3ccccc3)nn1)=C\CC[C@@]1(C)O[C@@H]21 | -78% (active)
12 | O=S(=O)(c1ccccc1)n1cc2c(c1)-c1nc(Nc3ncccn3)sc1CC2 | 18.3% (inactive)
13 | Cc1[nH]c(C(=O)Nc2ccccc2OC2CCNCC2)c(Cl)c1Cl | -56.6% (active)
14 | COc1ccc(-c2cc(-c3ccc(Cl)cc3)c(C#N)c(=O)n2Cc2ccc(C(=O)Nc3ccccc3N)cc2)cc1 | 90.3% (inactive)
15 | O=C(CN1CCCCC1)Nc1nc(-c2cc3ccccc3oc2=O)cs1 | 95.4% (inactive)
16 | Oc1ccc(Cl)cc1/C=N\NC(=S)N/N=C/c1cc(Cl)ccc1O | 21.4% (inactive)
17 | COC12C=C/C(=C(/C(=O)OCc3ccncn3)C(=O)CCCCCCCCC3(OC)C=C/C(=C(/C(=O)OCc4ccncn4)C(=O)CCCCCCCC1)O3)O2 | -71.2% (active)
18 | COc1ccc2c(c1)N(CCO)C1=C(C(=O)OC1)C2c1cccc(F)c1 (stereo not drawn) | 27.9% (inactive)
19 | CC(=O)Oc1ccc(/C(=C(\C)c2ccc(Cl)cc2)c2ccc(OCCN3CCCCC3)cc2)cc1 | -35.5% (active)
20 | O=C(N(c1ccccc1)c1ccccc1)n1cc(I)c2nc(Cl)nc(Cl)c21 | 57.7% (inactive)

Row | SMILES | growth
21 | N#Cc1nc(-c2ccccc2)oc1S(=O)(=O)N1CCN(c2ccccc2)CC1 | 99.8% (inactive)
22 | Cc1ccc(NC(=O)c2sc3nc(C)c(Br)c(C)c3c2N)cc1 | 30.5% (inactive)
23 | O=C(CN1C(=O)S/C(=C\C(Cl)=C\c2ccccc2)C1=O)NCCc1ccc(O)cc1 | -17.9% (active)
24 | O=C(/C=C/c1cn(-c2ccccc2)nc1-c1ccc(Cl)cc1)c1ccc(F)cc1 | 62.8% (inactive)
25 | CCOC(=O)c1c(NC(=O)c2cccc(C(F)(F)F)c2)sc2c(CN(C)C)c(O)ccc12 | 12.1% (inactive)
26 | N#Cc1c(-c2ccccc2)cc(-c2ccc(Nc3nc(Nc4ccc(Cl)cc4)nc(Nc4ccc(Cl)cc4)n3)cc2)nc1N | 46.7% (inactive)
27 | O=C(/C=C/c1cccs1)Nc1ncc(Cc2ccccc2F)s1 | 30.8% (inactive)
28 | O=S(=O)(Nc1cc(Cl)ccc1Cl)c1ccc(-c2cnc(C3CC3)o2)cc1 | 33% (inactive)
29 | CCOC(=O)c1ccc2c(c1)nc(-c1ccccc1)n2C1CCCCC1 | 88.5% (inactive)
30 | CC(=O)N1N=C(c2ccc(C(F)(F)F)c(F)c2)CC1c1[nH]c(C)c(C(=O)NCC(F)(F)F)c1C (stereo not drawn) | 13.1% (inactive)
31 | O=C(CN1C(=O)S/C(=C\c2ccccc2)C1=O)Nc1ncc(Cc2ccccc2Cl)s1 | 107% (inactive)
32 | COc1cc(OCc2cccc(Br)c2C)cc(OC)c1C=O | 79.4% (inactive)
33 | COc1cc(NS(=O)(=O)c2ccc(-c3cnc(C4CC4)o3)cc2)ccc1F | 31.4% (inactive)
34 | COC1=CC(c2ccc[nH]2)=N/C1=C\c1[nH]c(C)c(CC(=O)OCc2ccccc2)c1CCC(=O)OCc1ccccc1 | -56.2% (active)
35 | Clc1cccc(Nc2ncnc3ccc(-c4cnc5[nH]ccc5c4)cc23)c1 | -19.6% (active)
36 | COc1cc2ncnc(Nc3ccc(F)c(Cl)c3)c2cc1OCC(=O)N1CCN(c2ccccc2)CC1 | 85.6% (inactive)
37 | O=C1Nc2ccccc2/C1=C/c1nc2ccccc2c(=O)[nH]1 | 104% (inactive)
38 | CNc1nnc2n(-c3ccccc3)c(=O)c3cnn(-c4ccccc4)c3n12 | 74.7% (inactive)
39 | C=C1C(=O)O[C@H]2[C@H]1CC/C(COC(=O)c1cc3ccccc3s1)=C\CC[C@@]1(C)O[C@@H]21 | -83.4% (active)

Test system: COLO 205 colon
Test: as above
Settings: 10 µM unless noted

Row | SMILES | growth
40 | O=C(Nc1ccccc1)Nc1ncnc2c1ncn2-c1ccc(Cl)cc1 | 86.8% (inactive)
41 | CC(C)c1ccc(C(=O)Nc2nc3ccc(O)c(CN(C)C)c3s2)cc1 | 84.7% (inactive)
42 | Cc1ccc(Nn2c(SCC(=O)Nc3nc(-c4ccccc4)cs3)nc(C)c2C)cc1 | 27.1% (inactive)
43 | N#CC(C#N)N=Nc1ccc(Br)cc1 | -28.7% (active)
44 | CCN1C(=S)N(c2ccccc2)C2C1NN=c1s/c(=C3\C(=O)N(C(C)C)c4ccccc43)c(=O)n12 (stereo not drawn) | 89.4% (inactive)
45 | CSc1nc2ccccc2cc1/C=[N+](\[O-])c1ccccc1 | 103% (inactive)
46 | CN1CCN(c2cc(Nc3cc(C4CC4)[nH]n3)nc(Nc3ccc(CC(=O)NCc4cccc(F)c4)cc3)n2)CC1 | -54.9% (active)
47 | C=CCN=c1sc2c(n1NC(=O)c1cc3ccc1CCc1ccc(cc1)CC3)C(=O)c1ccccc1C2=O | 19.2% (inactive)
48 | Cn1cc(-c2csc(-c3cn(C(=O)OC(C)(C)C)c4ccc(Br)cc34)n2)c2ccnc(Cl)c21 | 90.9% (inactive)
49 | CSc1oc(C)nc1[P+](c1ccccc1)(c1ccccc1)c1ccccc1 | 7.5% (active)
50 | C=C1C(=O)O[C@H]2[C@H]1CC/C(Cn1cc(-c3ccccc3)nn1)=C\CC[C@@]1(C)O[C@@H]21 | -65.3% (active)
51 | O=S(=O)(c1ccccc1)n1cc2c(c1)-c1nc(Nc3ncccn3)sc1CC2 | 61.9% (inactive)
52 | Cc1[nH]c(C(=O)Nc2ccccc2OC2CCNCC2)c(Cl)c1Cl | -9.94% (active)
53 | COc1ccc(-c2cc(-c3ccc(Cl)cc3)c(C#N)c(=O)n2Cc2ccc(C(=O)Nc3ccccc3N)cc2)cc1 | 95.8% (inactive)
54 | O=C(CN1CCCCC1)Nc1nc(-c2cc3ccccc3oc2=O)cs1 | 116% (inactive)
55 | Oc1ccc(Cl)cc1/C=N\NC(=S)N/N=C/c1cc(Cl)ccc1O | 41.5% (inactive)
56 | COC12C=C/C(=C(/C(=O)OCc3ccncn3)C(=O)CCCCCCCCC3(OC)C=C/C(=C(/C(=O)OCc4ccncn4)C(=O)CCCCCCCC1)O3)O2 | 3.33% (active)
57 | COc1ccc2c(c1)N(CCO)C1=C(C(=O)OC1)C2c1cccc(F)c1 (stereo not drawn) | -22.6% (active)
58 | CC(=O)Oc1ccc(/C(=C(\C)c2ccc(Cl)cc2)c2ccc(OCCN3CCCCC3)cc2)cc1 | -52.4% (active)
59 | O=C(N(c1ccccc1)c1ccccc1)n1cc(I)c2nc(Cl)nc(Cl)c21 | 79.4% (inactive)

Row | SMILES | growth
60 | N#Cc1nc(-c2ccccc2)oc1S(=O)(=O)N1CCN(c2ccccc2)CC1 | 122% (inactive)
61 | Cc1ccc(NC(=O)c2sc3nc(C)c(Br)c(C)c3c2N)cc1 | 84.9% (inactive)
62 | O=C(CN1C(=O)S/C(=C\C(Cl)=C\c2ccccc2)C1=O)NCCc1ccc(O)cc1 | 13.7% (inactive)
63 | O=C(/C=C/c1cn(-c2ccccc2)nc1-c1ccc(Cl)cc1)c1ccc(F)cc1 | 93.4% (inactive)
64 | CCOC(=O)c1c(NC(=O)c2cccc(C(F)(F)F)c2)sc2c(CN(C)C)c(O)ccc12 | 19% (inactive)
65 | N#Cc1c(-c2ccccc2)cc(-c2ccc(Nc3nc(Nc4ccc(Cl)cc4)nc(Nc4ccc(Cl)cc4)n3)cc2)nc1N | -25.3% (active)
66 | O=C(/C=C/c1cccs1)Nc1ncc(Cc2ccccc2F)s1 | 4.7% (active)
67 | O=S(=O)(Nc1cc(Cl)ccc1Cl)c1ccc(-c2cnc(C3CC3)o2)cc1 | 43.5% (inactive)
68 | CCOC(=O)c1ccc2c(c1)nc(-c1ccccc1)n2C1CCCCC1 | 76.3% (inactive)
69 | CC(=O)N1N=C(c2ccc(C(F)(F)F)c(F)c2)CC1c1[nH]c(C)c(C(=O)NCC(F)(F)F)c1C (stereo not drawn) | 112% (inactive)
70 | O=C(CN1C(=O)S/C(=C\c2ccccc2)C1=O)Nc1ncc(Cc2ccccc2Cl)s1 | 113% (inactive)
71 | COc1cc(OCc2cccc(Br)c2C)cc(OC)c1C=O | 93.4% (inactive)
72 | COc1cc(NS(=O)(=O)c2ccc(-c3cnc(C4CC4)o3)cc2)ccc1F | 3.71% (active)
73 | COC1=CC(c2ccc[nH]2)=N/C1=C\c1[nH]c(C)c(CC(=O)OCc2ccccc2)c1CCC(=O)OCc1ccccc1 | -45.6% (active)
74 | Clc1cccc(Nc2ncnc3ccc(-c4cnc5[nH]ccc5c4)cc23)c1 | 83.4% (inactive)
75 | COc1cc2ncnc(Nc3ccc(F)c(Cl)c3)c2cc1OCC(=O)N1CCN(c2ccccc2)CC1 | 112% (inactive)
76 | O=C1Nc2ccccc2/C1=C/c1nc2ccccc2c(=O)[nH]1 | 117% (inactive)
77 | CNc1nnc2n(-c3ccccc3)c(=O)c3cnn(-c4ccccc4)c3n12 | 84.7% (inactive)
78 | C=C1C(=O)O[C@H]2[C@H]1CC/C(COC(=O)c1cc3ccccc3s1)=C\CC[C@@]1(C)O[C@@H]21 | -71.3% (active)

Source: PubChem BioAssay (NCI)
